Reference: PubChem BioAssay (NCI)
This is part of a sample that, as a whole, favours compounds with a hit. Of some 79,000 tested, about 15% had one in any assay. Values without a mark were called inactive. Active and inactive are the calls of the source. Rule as the data show it: active = growth inhibition above about 70%; inactive = the rest.

test: NCI Yeast Anticancer Drug Screen. Data for the sgs1 mgt1 strain (AID 161);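 also: 0% = growth of cultures given vehicle only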; conditions: S. cerevisiae sgs1 mgt1 strain, at 5.0 µM (retest, dose inferred, filed as 0.5), stronger effect = higher value
How it was run: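 Read-out: growth inhibition vs vehicle controls. Cells: mutant yeast strain deficient in DNA damage repair.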

SMILES	growth inhibition
O=[N+]([O-])c1cccc(S(=O)(=O)N/N=C/c2cc(I)cc([N+](=O)[O-])c2O)c1	10%
COc1cc(N=Nc2cccc(S(N)(=O)=O)c2)c2ccccc2c1N	2%
O=S(=O)(c1ccc(O)cc1)c1ccc(Cl)cc1	-5%
C[N+](C)=c1ccc2nc3c(cc(NCCCNc4cc5oc6cc(=[N+](C)C)ccc-6nc5c5ccccc45)c4ccccc43)oc-2c1	-15%
CC(C)(C)C(=O)/C=C/c1ccc2ccccc2n1	-62%
CSc1ccc(/C=N/NC(N)=S)cc1	-65%
CN(C)c1ccc(/C=C(\C#N)c2c(F)cccc2F)cc1	4%
O=C(/C=C\c1ccccc1)N1c2ccccc2CC1c1c[nH]c2ccccc12 (stereo not given)	4%
COc1cccc(C2c3cc4c(cc3OC(Nc3ccccc3)C2C)OCO4)c1O (stereo not given)	1%
CC(/C=C/c1cccs1)=N\C(=S)NC(N)=S	1%
C=C1C(=O)O[C@H]2[C@H](OC(C)=O)[C@@H](C)CCC/C(C)=C/CC[C@@]3(C)O[C@@H]3C[C@@H]12	20%
CC(=O)O/C=C\COC(C)=O	3%
Cn1cc(NC(=O)c2cc(NC(=O)CCCCCCCCC(=O)Nc3cc(C(=O)Nc4cc(C(=O)NCCC(N)N)n(C)c4)n(C)c3)cn2C)cc1C(=O)NCCC(=N)N	80% (active)
CCCCCCCNCCCCCC	73% (active)
Cc1ccc(S(=O)(=O)N(c2ccccc2-c2ccccc2)C(C)C(=O)O)cc1 (stereo not given)	20%
CCCN1C(=O)c2ccccc2C1=O	-3%
CCC(CC)COC(=O)c1ccc(O)c(O)c1	-2%
COc1ccc(C2SCC(=O)N2c2nncs2)cc1 (stereo not given)	-1%
O=NN(CCCl)C(=O)Oc1cc(Cl)c(Cl)cc1Cl	84% (active)
O=C(c1ccccc1)c1ccccc1S(=O)(=O)Nc1ccccc1	-3%

SMILES	growth inhibition
O=S(O)CCCCCSSc1ccccc1	3%
Cc1ccc(C)c(N2C(=O)C(=O)C(c3nc4ccccc4o3)/C(=N\NC(=O)c3ccccc3O)C2=O)c1 (stereo not given)	7%
Nc1ccc2ccccc2c1Cc1c(O)ccc2ccccc12	6%
CN(C)CCC(=O)C(=Cc1cc(Cl)cc(Cl)c1)C(=O)CCN(C)C	12%
COC(=O)c1c(C(N)=O)c(C)n(NC(=O)c2ccccc2)c1C	-6%
O=C(O)/C(=C/c1c(O)ccc2ccccc12)c1csc(-c2nc(/C(=C\c3c(O)ccc4ccccc34)C(=O)O)cs2)n1	74% (active)
O=C(O)c1c2c(cc3c1CC1(Cc4cc5c(cc4C1=O)CCC5)C3)CCC2 (stereo not given)	57%
CCc1cccc(C(C)(C)C)c1NC(=S)N/C=C(\c1ccccc1)S(=O)Cc1ccccc1 (stereo not given)	10%
O=[N+]([O-])c1ccc(N/N=C/COCCO)c([N+](=O)[O-])c1	0%
O=C(O)CSc1nc(-c2ccccc2)c(-c2ccccc2)n1-c1ccccn1	-12%
C[C@]12CCC(=O)C=C1CC[C@@H]1[C@@H]2[C@@H](O)C[C@@]2(C)[C@H]1CC[C@]2(O)C(=O)COC(=O)C1CCCC1	-2%
C[C-](O)O.O/C(=C\[C-](O)c1ccccc1)c1ccccc1.O/C(=C\[C-](O)c1ccccc1)c1ccccc1.[Nd+3] (stereo not given)	42%
[Cl][Pt+2]([Cl])([Cl])[Cl].[NH-]CC1(C[NH-])CCCC1	62%
CSc1ccc2c(c1)S[S@@](=O)N2	9%
O=S=C(c1ccccc1)N(Cc1ccccc1)Cc1ccccc1	0%
NNc1c(Cl)c(F)c(Cl)c(F)c1Cl	4%
Cc1ccc(C)c(N2C(=O)C(=O)C(c3nc4ccccc4o3)C(=O)C2=O)c1	30%
NC(=S)N/N=C/c1ccc(Cl)s1	-5%
O=c1[nH]ccc(CNC23CC4CC(CC(C4)C2)C3)c1O	18%
CN(C)CCSc1cc(-c2ccccc2)c2ccccc2n1	-8%

same assay, conditions: S. cerevisiae sgs1 mgt1 strain, at 50.0 µM (retest, dose inferred, filed as 5.0), stronger effect = higher value

SMILES	growth inhibition
O=[N+]([O-])c1cccc(S(=O)(=O)N/N=C/c2cc(I)cc([N+](=O)[O-])c2O)c1	11%
COc1cc(N=Nc2cccc(S(N)(=O)=O)c2)c2ccccc2c1N	99% (active)
O=S(=O)(c1ccc(O)cc1)c1ccc(Cl)cc1	49%
C[N+](C)=c1ccc2nc3c(cc(NCCCNc4cc5oc6cc(=[N+](C)C)ccc-6nc5c5ccccc45)c4ccccc43)oc-2c1	70% (active)
CC(C)(C)C(=O)/C=C/c1ccc2ccccc2n1	-35%
CSc1ccc(/C=N/NC(N)=S)cc1	12%
CN(C)c1ccc(/C=C(\C#N)c2c(F)cccc2F)cc1	1%
O=C(/C=C\c1ccccc1)N1c2ccccc2CC1c1c[nH]c2ccccc12 (stereo not given)	19%
COc1cccc(C2c3cc4c(cc3OC(Nc3ccccc3)C2C)OCO4)c1O (stereo not given)	97% (active)
CC(/C=C/c1cccs1)=N\C(=S)NC(N)=S	12%
C=C1C(=O)O[C@H]2[C@H](OC(C)=O)[C@@H](C)CCC/C(C)=C/CC[C@@]3(C)O[C@@H]3C[C@@H]12	98% (active)
CC(=O)O/C=C\COC(C)=O	2%
Cn1cc(NC(=O)c2cc(NC(=O)CCCCCCCCC(=O)Nc3cc(C(=O)Nc4cc(C(=O)NCCC(N)N)n(C)c4)n(C)c3)cn2C)cc1C(=O)NCCC(=N)N	99% (active)
CCCCCCCNCCCCCC	93% (active)
Cc1ccc(S(=O)(=O)N(c2ccccc2-c2ccccc2)C(C)C(=O)O)cc1 (stereo not given)	62%
CCCN1C(=O)c2ccccc2C1=O	4%
CCC(CC)COC(=O)c1ccc(O)c(O)c1	91% (active)
COc1ccc(C2SCC(=O)N2c2nncs2)cc1 (stereo not given)	3%
O=NN(CCCl)C(=O)Oc1cc(Cl)c(Cl)cc1Cl	100% (active)
O=C(c1ccccc1)c1ccccc1S(=O)(=O)Nc1ccccc1	77% (active)

SMILES	growth inhibition
O=S(O)CCCCCSSc1ccccc1	36%
Cc1ccc(C)c(N2C(=O)C(=O)C(c3nc4ccccc4o3)/C(=N\NC(=O)c3ccccc3O)C2=O)c1 (stereo not given)	21%
Nc1ccc2ccccc2c1Cc1c(O)ccc2ccccc12	98% (active)
CN(C)CCC(=O)C(=Cc1cc(Cl)cc(Cl)c1)C(=O)CCN(C)C	99% (active)
COC(=O)c1c(C(N)=O)c(C)n(NC(=O)c2ccccc2)c1C	0%
O=C(O)/C(=C/c1c(O)ccc2ccccc12)c1csc(-c2nc(/C(=C\c3c(O)ccc4ccccc34)C(=O)O)cs2)n1	74% (active)
O=C(O)c1c2c(cc3c1CC1(Cc4cc5c(cc4C1=O)CCC5)C3)CCC2 (stereo not given)	57%
CCc1cccc(C(C)(C)C)c1NC(=S)N/C=C(\c1ccccc1)S(=O)Cc1ccccc1 (stereo not given)	56%
O=[N+]([O-])c1ccc(N/N=C/COCCO)c([N+](=O)[O-])c1	62%
O=C(O)CSc1nc(-c2ccccc2)c(-c2ccccc2)n1-c1ccccn1	4%
C[C@]12CCC(=O)C=C1CC[C@@H]1[C@@H]2[C@@H](O)C[C@@]2(C)[C@H]1CC[C@]2(O)C(=O)COC(=O)C1CCCC1	-9%
C[C-](O)O.O/C(=C\[C-](O)c1ccccc1)c1ccccc1.O/C(=C\[C-](O)c1ccccc1)c1ccccc1.[Nd+3] (stereo not given)	42%
[Cl][Pt+2]([Cl])([Cl])[Cl].[NH-]CC1(C[NH-])CCCC1	86% (active)
CSc1ccc2c(c1)S[S@@](=O)N2	34%
O=S=C(c1ccccc1)N(Cc1ccccc1)Cc1ccccc1	98% (active)
NNc1c(Cl)c(F)c(Cl)c(F)c1Cl	26%
Cc1ccc(C)c(N2C(=O)C(=O)C(c3nc4ccccc4o3)C(=O)C2=O)c1	98% (active)
NC(=S)N/N=C/c1ccc(Cl)s1	36%
O=c1[nH]ccc(CNC23CC4CC(CC(C4)C2)C3)c1O	67%
CN(C)CCSc1cc(-c2ccccc2)c2ccccc2n1	91% (active)
